39 compounds from PubChem BioAssay (Tox21) can be followed below.

Structures are written as SMILES. Inconclusive results are not listed. Entries that show only a call come without a potency. Active and inactive are the calls of the source. Calls follow the shape of the full dose curve.

Acetylcholinesterase (Homo sapiens), sequence (P22303 whole entry, looked up): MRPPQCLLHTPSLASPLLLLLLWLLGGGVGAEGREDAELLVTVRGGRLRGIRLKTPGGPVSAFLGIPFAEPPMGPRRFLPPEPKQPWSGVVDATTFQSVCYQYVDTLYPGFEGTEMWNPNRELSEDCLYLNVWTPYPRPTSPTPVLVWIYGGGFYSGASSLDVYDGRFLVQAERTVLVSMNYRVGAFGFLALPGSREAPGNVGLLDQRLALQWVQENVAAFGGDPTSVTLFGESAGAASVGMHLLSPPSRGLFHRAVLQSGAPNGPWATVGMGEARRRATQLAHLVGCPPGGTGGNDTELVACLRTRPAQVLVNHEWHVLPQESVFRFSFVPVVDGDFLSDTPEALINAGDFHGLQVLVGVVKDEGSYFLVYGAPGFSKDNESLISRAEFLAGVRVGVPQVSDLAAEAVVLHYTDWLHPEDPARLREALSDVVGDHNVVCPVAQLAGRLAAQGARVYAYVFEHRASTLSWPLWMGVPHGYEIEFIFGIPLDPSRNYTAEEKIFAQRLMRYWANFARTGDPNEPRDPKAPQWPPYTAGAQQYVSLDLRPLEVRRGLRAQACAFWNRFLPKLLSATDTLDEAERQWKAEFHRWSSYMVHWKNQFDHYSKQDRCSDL

The test has as its target Acetylcholinesterase (Homo sapiens) (UniProt P22303). The test is described as follows: Acetylcholinesterase (AChE) small molecule antagonists: colormetric cell-based qHTS assay (AID 1347395). Also: nearly all actives have a fitted effect of over 30% in size. The following applies: SH-SY5Y cells AChE activity, colorimetric (Ellman); series mostly up to 115 µM. In a few lines: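 SH-SY5Y cells attached overnight, exposed to compound 30 min at 37 C, then given DTNB/acetylthiocholine; after 90 min at 37 C, colorimetric thiocholine read gives cellular AChE activity.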
With `O=[N+]([O-])c1cccc(I)c1`, the Potency result was “inactive”.
As for `OC1CCCCC1c1ccccc1` (centres undefined), the Potency entry was “inactive”.
On the same count and under the same terms, then `Cc1ccc(C(N)=O)cc1N`, with “inactive”.
Turning to `CC(=O)OCC(C)OC(C)=O` (centres undefined), the Potency result was “inactive”.
Regarding `C=CC(=O)OCCOCC(CC)(COCCOC(=O)C=C)COCCOC(=O)C=C`, the Potency entry is “inactive”.
As for `c1ccc(-c2nc[nH]c2-c2ccccc2)cc1`, the Potency result is “inactive”.
For the compound `NC1CCN(c2nc3c(cc2F)c(=O)c(C(=O)O)cn3-c2ccc(F)cc2F)C1` (centres undefined), the Potency result is “inactive”.
Still for that read-out and setting: then `CC(=O)CC(=O)Nc1ccc2[nH]c(=O)[nH]c2c1`, with “inactive”.
Still for that read-out and setting: then `CCCCc1ccc(N)cc1`, with “inactive”.
Same read-out and setting: in the case of `CC(C)CCOCc1ccccc1` it was “inactive”.
Take `Nc1ccc(F)c([N+](=O)[O-])c1`: the Potency result is “inactive”.
For `NCC(=O)O`, the activity, negative = inhibition was 0.505% [at 23.6 µM] (inactive).
Turning to `CCOc1ccc(N)c([N+](=O)[O-])c1`, the Potency result was “inactive”.
Same read-out and setting: in the case of `Cc1cccc2nccnc12` it was “inactive”; in that of `O=C(O)COc1ccc2ccccc2c1`, “inactive”; in that of `Cc1cc(S(=O)(=O)O)ccc1N=Nc1c(O)ccc2ccccc12`, “inactive”.
Same read-out and setting: then `COC(C)=O`, with “inactive”; and `CN1C(C)(C)CCCC1(C)C`, with “inactive”.
With `Cc1cc(C)c(C=O)c(C)c1`, the Potency result was “inactive”.
Same read-out and setting: then `CCOC(=O)/C=C(C)/C=C/C=C(C)/C=C/c1c(C)cc(OC)c(C)c1C`, with “inactive”; and `CC1CCCO1` (centres undefined), with “inactive”.
Same read-out and setting: in the case of `CCC(=O)/C=C/c1ccc(OC)cc1` it was “inactive”.
Consider `O=C(NCCO[N+](=O)[O-])c1cccnc1`, for which the Potency entry was “inactive”.
On the same count and under the same terms, in the case of `CC(=O)OCC(=O)[C@@]1(O)CC[C@H]2[C@@H]3CCC4=CC(=O)C=C[C@]4(C)[C@@]3(F)[C@@H](O)C[C@@]21C` it was “inactive”.
The same measure, in the same setting: then `CC(=O)Nc1cccc(C)c1`, with “inactive”; and `CN(C)CCc1c[nH]c2ccc(CS(=O)(=O)N3CCCC3)cc12`, with “inactive”.
`CC(C)[N+](C)(C)CC(O)COc1cccc2ccccc12` (centres undefined): the Potency entry was “inactive”.
Consider `CC(C)(C)c1nnc(NS(=O)(=O)c2ccc(N)cc2)s1`, for which the Potency result was “inactive”.
For `Cc1ccc(C(C)NC(=O)[C@@H](NC(=O)OC(C)C)C(C)C)cc1` (some centres undefined), the Potency result was “inactive”.
Take `CC(C)Nc1nc(N)nc(Cl)n1`: the Potency entry is “inactive”.
Regarding `C=CCOc1ccccc1OCC(O)CNC(C)C` (centres undefined), the outcome was inactive.
Consider `O=C(Nc1ccccc1)c1ccccc1O`, for which the Potency result is “inactive”.
As to `O=C(Cl)c1cccc([N+](=O)[O-])c1`, the Potency result was “inactive”.
Same read-out and setting: then `CC12CC3CC(C)(C1)CC(N)(C3)C2`, with “inactive”; and `CCCc1ccc(O)c(OC)c1`, with “inactive”.
Still for that read-out and setting: then `CC(C)COC(=O)CC(C(=O)OCC(C)C)S(=O)(=O)O` (centres undefined), with “inactive”; and `O=c1[nH]sc2ccccc12`, with “inactive”.
Still for that read-out and setting: then `O=C1c2ccccc2C(=O)C1(O)O`, with “inactive”; and `CC(C)=CCNc1ncnc2c1ncn2[C@@H]1O[C@H](CO)[C@@H](O)[C@H]1O`, with “inactive”.
